# Calls of active or inactive are those of the source. The calls were made as follows: active = hit-call score of the fitted dose curve at least 0.9, where 1 is the maximum; inactive = score below 0.9.
# Read-out: sulfotransferase 2A1 (SULT2A1), SULT2A1 (gene 6822)
# Assay: LTEA_HepaRG_SULT2A1: Life Technologies and Expression Analysis (LTEA) Assay for sulfotransferase 2A1 (SULT2A1) using HepaRG (AID 2283531)
# Conditions: mRNA level, 48 h; actives raise or lower the signal
# Protocol: LTEA_HepaRG is a cell based, multiplexed-readout assay that uses HepaRG, a human liver cell line, with measurements taken at 48 hours after chemical dosing on a 96-well plate.LTEA_HepaRG_SULT2A1 is one of 102 assay component(s) measured in the LTEA HepaRG cell culture assay. It is a marker of NR mediated transport.Data from the assay component LTEA_HepaRG_SULT2A1 was analyzed into 1 endpoint. This assay endpoint, LTEA_HepaRG_SULT2A1, was analyzed with bidirectional fitting relative to DMSO as the negative control and baseline of activity. Using a type of inducible reporter, measures of mRNA induction for gain or loss-of-signal activity can be used to understand regulation of transcription factor activity. To generalize the intended target to other relatable targets, this assay endpoint is annotated to the transferase intended target family, where the subfamily is sulfotransferase.
# A total of 1060 chemcials from the ToxCast library were tested in eight-point concentration-response experiments. Cell culture and cytotoxicity assays were conducted at Thermo Fisher Scientific's Custom Services facility (Madison, WI). A single lot of human HepaRG cells (Thermo Fisher Scientific, Frederick, MD) was used for the cell culture experiments. 96-well format collagen type I coated plates of human HepaRG cells were prepared using established methods. Briefly, cryopreserved HepaRG cells were thawed, plated at a density of approximately 100,000 cells/well in HepaRG Thaw, Plate, and General Purpose media (HPRG770, Thermo Fisher Scientific), and incubated for 48 hours. 0.5% DMSO was selected as vehicle control to balance the requisite need of DMSO in HepaRG cultures to maintain differentiation (for example, baseline metabolism, proportions of hepatocytes vs. cholangiocytes), while enabling further hepatic receptor pathway activation (for example, PXR and CAR) in response to chemical exposure. 48 hours after plating, the culture medium was replaced with HepaRG Serum-Free Incudtion Media. Cells were exposed to each test chemical in duplicate and maintained in CO2 incubators for another 48 hours. Chemical plates were thawed to room temperature and 200x concentrations of treatment groups were prepared. 8-point conentration-reponse curves were made with the highest exposure at 100 uM, followed by half-log dilutions, all in 0.5% DMSO. Each test plate contained variouse controls, induction positive controls (1mM phenobarbital), cytotoxicity positive controls ([…] aflatoxin B1), vehicle controls (0.5% DMSO), and total lysis controls (0.5% DMSO). Cell morphology images were taken using an Essen IncuCyte FLR automated microscope, with six 96-well plates imaged in about 24 minutes. Images were captured and exported and JPEG files. Spent culture media was transfered to black-well plates for the LDH assay, and remaining media was sorted at -80 C for later use. Cells were treated with RLT buffer and frozen until shipped for gene expression analysis. Total RNA was isolated from the cell suspension in 75 uL of Buffer RLT (Qiagen, Germantown, MD 20874) by Quintiles/Expression Analysis (Durham, NC) using a custom isolation procedure. Total RNA from each plate well was transferred to a preamplification plate. Fluidigm's 96.96 Dynamic ArrayTM (Fluidigm, Amsterdam, the Netherlands) technology was used for gene expression analyses by quantitative reverse transcription polymerase chain reaction (qRT-PCR, performed by Quintiles/Expression Analysis, Durham, NC)89. Standard TaqManTM Assays (Applied Biosystems/ThermoFisher Scientific, Foster City, CA) were used to assess the expression of 93 genes selected based on their selectivity and sensitivity to important hepatic receptors known to be modulated by environmental chemicals; importance in human hepatocyte functionality; and hepatotoxicity. […]
SMILES,outcome,AC50
CC(C)(C)c1ccc(O)c(C(C)(C)C)c1,inactive,
c1ccc2c(c1)Cc1ccccc1-2,inactive,
CCCCCCCCC(=O)O,inactive,
CC(=O)NC1(c2cccc(F)c2)CCN(CC[C@@]2(c3ccc(Cl)c(Cl)c3)CN(c3ccccc3)C(=O)CO2)CC1,inactive,
CC(O)CO (stereo not given),inactive,
CCc1nn(C2CCCCC2)c2cc(C3(C#N)CCC(C(=O)O)CC3)ccc12 (stereo not given),,80.4 µM (active)
CCCCCCCC(=O)O,inactive,
OC1CCC(C2CCCCC2)CC1 (stereo not given),inactive,
CC[C@H](C)[C@@H](C(=O)O)n1sc2ccccc2c1=O,inactive,
O=[N+]([O-])c1ccc(O)cc1,inactive,
CC(=O)CC(C)(C)O,inactive,
COc1ccc([N+](=O)[O-])cc1N,inactive,
Nc1cccc2c(N)cccc12,inactive,
Cc1cc(C)c(O)c(C)c1,inactive,
CCC(=C(c1ccc(O)cc1)c1ccc(OCCN(C)C)cc1)c1ccccc1,,85.5 µM (active)
c1ccc2cc3c(ccc4ccccc43)cc2c1,,13.3 µM (active)
CC#C[C@]1(O)CC[C@H]2[C@@H]3CCC4=CC(=O)CCC4=C3[C@@H](c3ccc(N(C)C)cc3)C[C@@]21C,,57.4 µM (active)
COCC(C)OCC(C)O (stereo not given),inactive,
C#C[C@]1(O)CC[C@H]2[C@@H]3CCC4=CC(=O)CC[C@@H]4[C@H]3CC[C@@]21C,,15.9 µM (active)
Cc1cc(CCN2CCN(c3nsc4ccccc34)CC2)cc2c1NC(=O)CC2(C)C,,85.8 µM (active)

SMILES,outcome,AC50
Oc1cccc(O)c1,inactive,
c1ccc2c(c1)ccc1ccccc12,inactive,
ClC1=C(Cl)C(Cl)(Cl)C(Cl)=C1Cl,inactive,
CCC(C)(C)C1CCC(O)CC1 (stereo not given),inactive,
OCCC(F)(F)C(F)(F)C(F)(F)C(F)(F)C(F)(F)C(F)(F)F,inactive,
CCN(CC)CCNc1ccc(CNC=O)c2sc3ccc(OC)cc3c(=O)c12,,76 µM (active)
CCCOC(=O)c1ccc(O)cc1,inactive,
CCCCC(CC)COC(=O)CCCCC(=O)OCC(CC)CCCC (stereo not given),inactive,
CCCCCCCCCCCCCCCS(=O)(=O)Oc1ccccc1,inactive,
NC(=O)N1C(=O)C(C(=O)c2cc(Cl)cs2)c2cc(F)c(Cl)cc21 (stereo not given),,34.2 µM (active)
CCOC(=O)CC(O)(CC(=O)OCC)C(=O)OCC,inactive,
CC(C)(C)c1cc(C(C)(C)C)c(O)c(C(C)(C)C)c1,inactive,
O=C(OCCOCCOC(=O)c1ccccc1)c1ccccc1,inactive,
CC[C@H](c1ccc(O)cc1)[C@@H](CC)c1ccc(O)cc1,,79.7 µM (active)
COC(=O)CCCCC(=O)OC,inactive,
CN1CCC[C@H]1c1cccnc1,inactive,
CCCCC(CC)COC(=O)CCCCC(=O)OCc1ccccc1 (stereo not given),inactive,
CC(C)(C)CC(C)(C)c1ccc(O)c(-n2nc3ccccc3n2)c1,inactive,
CCCCCCCCOC(=O)CCCCCCCCC(=O)OCCCCCCCC,inactive,
CCCCOCCO,inactive,

# — PubChem BioAssay (EPA / NIEHS)
